Measurements published in PubChem BioAssay (EPA / NIEHS).
Where “and” joins values, the source holds several entries; their conditions need not be identical. Equal entries are not always repeated. More than one record can exist for a structure, and the calls need not agree. Calls of active or inactive are those of the source. The calls were made as follows: active = hit-call score of the fitted dose curve at least 0.9, where 1 is the maximum; inactive = score below 0.9.

Key:
[1] = read-out: Matrix Metallopeptidase 1 (MMP1), MMP1 (gene 4312); assay: BSK_BF4T_MMP1: BioMAP Diversity Plus: BF4T Assay for Matrix Metallopeptidase 1 (MMP1) Biomarker Activity (AID 2284270); settings: primary human bronchial epithelial cells with fibroblasts
How it was run: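 MMP-1 quantified by ELISA in primary human bronchial epithelial/dermal fibroblast co-cultures, 24 hours post-dosing, with DMSO as baseline; parallel sulforhodamine B staining (560 nm) tracks overt cytotoxicity.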

[2] = read-out: Matrix Metallopeptidase 3 (MMP3), MMP3 (gene 4314); assay: BSK_BF4T_MMP3: BioMAP Diversity Plus: BF4T Assay for Matrix Metallopeptidase 3 (MMP3) Biomarker Activity (AID 2284271); settings: primary human bronchial epithelial cells with fibroblasts
How it was run: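 MMP-3 level read by ELISA after 24 h chemical exposure of bronchial epithelial cell/dermal fibroblast co-cultures, fitted upward relative to DMSO. Parallel cultures stained with 0.1% SRB after TCA fixation gauge overt cytotoxicity.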

[3] = read-out: Tissue plasminogen activator (tPA), PLAT (gene 5327); assay: BSK_BF4T_tPA: BioMAP Diversity Plus: BF4T Assay for Tissue plasminogen activator (tPA) Biomarker Activity (AID 2284272); settings: primary human bronchial epithelial cells with fibroblasts
How it was run: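 tPA level quantified by ELISA at 24 h post-treatment in bronchial epithelial/dermal fibroblast co-cultures, gain of signal scored against DMSO baseline. Parallel cultures stained with 0.1% SRB (560 nm) to flag overt cytotoxicity.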

[4] = read-out: Plasminogen Activator Inhibitor-1 (PAI1), SERPINE1 (gene 5054); assay: BSK_BF4T_PAI1: BioMAP Diversity Plus: BF4T Assay for Plasminogen Activator Inhibitor-1 (PAI1) Biomarker Activity (AID 2284273); settings: primary human bronchial epithelial cells with fibroblasts
How it was run: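 PAI-1 levels quantified by ELISA 24 h post-dosing in bronchial epithelial cell plus dermal fibroblast cultures. Signal gain referenced to DMSO baseline. Sulforhodamine B total-protein staining of parallel wells checked cytotoxicity.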

[5] = BSK_BF4T_SRB: Viability Assessment in the BioMAP Diversity Plus: BF4T Assay (AID 2284274); settings: primary human bronchial epithelial cells with fibroblasts
How it was run: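 Cytotoxicity measured as total protein: cells fixed with 10% TCA, stained with 0.1% SRB, read at 560 nm. Bronchial epithelial/dermal fibroblast co-culture, 24 h after dosing, with positive-direction fitting relative to DMSO.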

[6] = read-out: urokinase Plasminogen Activator (uPA), PLAU (gene 5328); assay: BSK_BF4T_uPA: BioMAP Diversity Plus: BF4T Assay for urokinase Plasminogen Activator (uPA) Biomarker Activity (AID 2284275); settings: primary human bronchial epithelial cells with fibroblasts
How it was run: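 uPA levels measured by ELISA at 24 hours in BF4T cultures (bronchial epithelial cells plus dermal fibroblasts) and compared with DMSO; cytotoxicity tracked in parallel cultures by sulforhodamine B staining.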

[7] = read-out: Matrix Metallopeptidase 9 (MMP9), MMP9 (gene 4318); assay: BSK_BF4T_MMP9: BioMAP Diversity Plus: BF4T Assay for Matrix Metallopeptidase 9 (MMP9) Biomarker Activity (AID 2284276); settings: primary human bronchial epithelial cells with fibroblasts
How it was run: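 MMP-9 levels were measured by ELISA after 24 h exposure of bronchial epithelial cell/dermal fibroblast co-cultures, with DMSO as baseline. Parallel cultures were stained with 0.1% SRB after TCA fixation, read at 560 nm, to flag overt cytotoxicity.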

[8] = read-out: Interleukin-8 (IL8), CXCL8 (gene 3576); assay: BSK_IMphg_IL8: BioMAP Diversity Plus: IMphg Assay for Interleukin-8 (IL8) Biomarker Activity (AID 2284277); settings: primary human endothelial cells with macrophages
How it was run: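 IL-8 levels were measured by ELISA 24 h after dosing in primary human venular endothelial cell–macrophage cultures, referenced to DMSO; parallel SRB staining monitored overt cytotoxicity.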

[9] = read-out: Intercellular Adhesion Molecule 1 (ICAM1), ICAM1 (gene 3383); assay: BSK_BE3C_ICAM1: BioMAP Diversity Plus: BE3C Assay for Intercellular Adhesion Molecule 1 (ICAM1) Biomarker Activity (AID 2284278); settings: primary human bronchial epithelial cells;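 also: cell-surface ICAM-1 protein level quantified by ELISA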
How it was run: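 ELISA read-out of ICAM-1 on human lung bronchial epithelial primary cells, 24 h post-dosing; positive-direction curve fit, DMSO = baseline. SRB total-protein staining of parallel cultures flagged overt cytotoxicity.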

[10] = read-out: Interleukin-8 (IL8), CXCL8 (gene 3576); assay: BSK_BE3C_IL8: BioMAP Diversity Plus: BE3C Assay for Interleukin-8 (IL8) Biomarker Activity (AID 2284280); settings: primary human bronchial epithelial cells
How it was run: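 Primary human bronchial epithelial cells (BE3C system) were exposed to test chemical for 24 h, and IL-8 levels were then measured by ELISA. Activity was fitted in the positive (gain-of-signal) direction against a DMSO negative-control baseline.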

[11] = read-out: Epidermal growth factor receptor (EGFR), EGFR (gene 1956); assay: BSK_BE3C_EGFR: BioMAP Diversity Plus: BE3C Assay for Epidermal growth factor receptor (EGFR) Biomarker Activity (AID 2284281); settings: primary human bronchial epithelial cells
How it was run: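 Human primary bronchial epithelial cells were exposed to compound for 24 h, and cell-surface EGFR was then quantified by ELISA. Activity was fitted in the positive direction against the DMSO vehicle baseline.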

KRT18 (gene 3875) = assay: BSK_BE3C_Keratin818: BioMAP Diversity Plus: BE3C Assay for Keratin 818 Biomarker Activity (AID 2284282); settings: primary human bronchial epithelial cells
How it was run: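 ELISA read-out of Keratin 8/18 in BE3C human bronchial epithelial cultures, 24 h post-dosing; positive-direction fit vs DMSO baseline.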

[12] = read-out: Matrix Metallopeptidase 9 (MMP9), MMP9 (gene 4318); assay: BSK_BE3C_MMP9: BioMAP Diversity Plus: BE3C Assay for Matrix Metallopeptidase 9 (MMP9) Biomarker Activity (AID 2284283); settings: primary human bronchial epithelial cells
How it was run: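 Human primary bronchial epithelial cells in the BE3C system were dosed with compound for 24 h. MMP-9 was measured by ELISA, and the positive-direction response was fitted relative to DMSO as baseline. Parallel SRB staining gauged cytotoxicity.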

[13] = read-out: Plasminogen activator inhibitor-1 (PAI1), SERPINE1 (gene 5054); assay: BSK_CASM3C_PAI1: BioMAP Diversity Plus: CASM3C Assay for Plasminogen activator inhibitor-1 (PAI1) Biomarker Activity (AID 2284284); settings: primary human coronary artery smooth muscle cells
[14] = read-out: Monocyte Chemoattractant Protein-1 (MCP1), CCL2 (gene 6347); assay: BSK_hDFCGF_MCP1: BioMAP Diversity Plus: hDFCGF Assay for Monocyte Chemoattractant Protein-1 (MCP1) Biomarker Activity (AID 2284285); settings: primary human foreskin fibroblasts
How it was run: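 MCP-1 ELISA readout was taken 24 hours after dosing primary human dermal fibroblasts in the hDFCGF system, with DMSO as baseline. Parallel sulforhodamine B staining of total protein tracked overt cytotoxicity.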

[15] = read-out: Vascular cell adhesion molecule 1 (VCAM1), VCAM1 (gene 7412); assay: BSK_IMphg_VCAM1: BioMAP Diversity Plus: IMphg Assay for Vascular cell adhesion molecule 1 (VCAM1) Biomarker Activity (AID 2284286); settings: primary human endothelial cells with macrophages
How it was run: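 ELISA read-out of VCAM-1 on venular endothelial cell/macrophage co-cultures at 24 h post-treatment, with DMSO as baseline and positive-direction fitting. Parallel sulforhodamine B total-protein staining (560 nm) served as the overt cytotoxicity measure.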

[16] = read-out: Intercellular Adhesion Molecule 1 (ICAM1), ICAM1 (gene 3383); assay: BSK_hDFCGF_ICAM1: BioMAP Diversity Plus: hDFCGF Assay for Intercellular Adhesion Molecule 1 (ICAM1) Biomarker Activity (AID 2284287); settings: primary human foreskin fibroblasts
How it was run: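 ICAM-1 ELISA readout 24 h after dosing, DMSO as baseline, in human dermal foreskin fibroblast cultures. Cytotoxicity checked in parallel wells by SRB staining (0.1% SRB, 10% TCA fixation, 560 nm).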

CD40, CD40 (gene 958) = assay: BSK_IMphg_CD40: BioMAP Diversity Plus: IMphg Assay for CD40 Biomarker Activity (AID 2284288); settings: primary human endothelial cells with macrophages
How it was run: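 ELISA read-out of cell-surface CD40 at 24 h in human venular endothelial cell/macrophage co-cultures. Activity fitted in the positive direction against DMSO; parallel SRB staining (560 nm) gauges overt cytotoxicity.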

[17] = read-out: TIMP metallopeptidase inhibitor 2 (TIMP2), TIMP2 (gene 7077); assay: BSK_hDFCGF_TIMP2: BioMAP Diversity Plus: hDFCGF Assay for TIMP metallopeptidase inhibitor 2 (TIMP2) Biomarker Activity (AID 2284289); settings: primary human foreskin fibroblasts
How it was run: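 Primary human foreskin fibroblasts in the hDFCGF system, dosed for 24 h; TIMP-2 level measured by ELISA, fitted in the positive direction against DMSO; cytotoxicity checked in parallel by sulforhodamine B total protein staining.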

[18] = read-out: Interferon-inducible T-cell alpha chemoattractant (ITAC), CXCL11 (gene 6373); assay: BSK_BE3C_ITAC: BioMAP Diversity Plus: BE3C Assay for Interferon-inducible T-cell alpha chemoattractant (ITAC) Biomarker Activity (AID 2284279); settings: primary human bronchial epithelial cells
How it was run: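 Steps: dose human bronchial epithelial cells with chemical; incubate 24 h; measure I-TAC by ELISA; fit endpoint in positive direction against DMSO control. Cytotoxicity was checked in parallel cultures by SRB staining at harvest.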

Measured: AC50

NC(=O)C(F)(F)C(F)(F)C(F)(F)C(F)(F)C(F)(F)C(F)(F)C(F)(F)F
not listed: [18]
inactive: all other assays above

O=C(Cl)C(F)(F)C(F)(F)C(F)(F)C(F)(F)C(F)(F)C(F)(F)C(F)(F)F
active: [1] 19.9 µM | [6] 21.6 µM | [7] 18.7 µM | [8] 30 µM and 36.9 µM | [10] 15.9 µM
inactive: [1] | [3] | [4] | [5] | [6] | [7] | [9] | [18] | [10] | [11] | KRT18 (gene 3875) | [12] | [13] | [14] | [15] | [16] | CD40, CD40 (gene 958) | [17]

O=C(O)C(F)(F)OC(F)(F)C(F)(F)OC(F)(F)C(F)(F)OC(F)(F)F
inactive: [1] | [3] | [4] | [5] | [6] | [7] | [8] | [9] | [10] | [11] | KRT18 (gene 3875) | [12] | [13] | [14] | [15] | [16] | CD40, CD40 (gene 958) | [17]
active: [3] 20 µM and 5.38 µM | [8] 5.47 µM and 14.2 µM | [12] 1.47 µM

NCC(F)(F)C(F)(F)C(F)(F)C(F)(F)C(F)(F)C(F)(F)C(F)(F)C(F)(F)F
not listed: [2]
inactive: all other assays above

O=C(O)CCC(F)(F)C(F)(F)C(F)(F)F
inactive: [1] | [2] | [3] | [4] | [5] | [6] | [7] | [8] | [9] | [10] | [11] | KRT18 (gene 3875) | [12] | [13] | [14] | [15] | [16] | CD40, CD40 (gene 958) | [17]
active: CD40, CD40 (gene 958) 220 nM

COC(F)(C(F)F)C(F)(F)F (stereo not given)
not listed: [18]
inactive: all other assays above

C=C(C)C(=O)OCC(F)(F)C(F)(F)C(F)(F)C(F)F
not listed: [18]
inactive: all other assays above

CCOC(=O)CC(=O)C(F)(F)C(F)(F)F
inactive: all assays above

NC(=O)C(F)(F)C(F)(F)C(F)(F)C(F)F
not listed: [18]
inactive: all other assays above

OCC(F)(F)C(F)(F)C(F)(F)CO
not listed: [18]
inactive: all other assays above

O=C(O)C(F)(F)C(F)(F)C(F)(F)OC(F)(C(F)(F)F)C(F)(F)F
inactive: [1] | [2] | [3] | [4] | [5] | [6] | [7] | [8] | [9] | [10] | [11] | KRT18 (gene 3875) | [12] | [13] | [14] | [15] | [16] | CD40, CD40 (gene 958) | [17]
active: [2] 39.5 µM | [8] 16.1 µM | [12] 6.87 µM
